A short description of assay [1]: optical density shifts of acrAB sulA E. coli – strain DRC41, OD650, 48 h, E. coli filamentation inducer project, primary screen (AID 1152).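 Further: E. coli MC1000 strain DRC41 lacking acrAB efflux pump and sulA.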 To be noted: higher = more signal, called active from +8 up or from −8 down.
Assay [2] in a line: probe aLefty1 binding on compound microarray – biochemical, small-molecule microarray, 635/667 nm fluorescence, primary screen (AID 1153).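 Further: score merges spot fluorescence with signal-to-noise ratio from the scanned slide images.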 To be noted: higher = more signal.
Assay [3] in a line: plasmodial surface anion channel blockers, osmotic lysis – cell-based, P. falciparum Indochina, OD700, 1 h, primary screen (AID 1154). To be noted: P. falciparum Indochina infected RBC osmotic lysis, higher = more signal, called active from +8 up or from −8 down.
Assay [4] can be described thus: plasmodial surface anion channel blockers, osmotic lysis – cell-based, P. falciparum Indochina, OD700, 2 h, primary screen (AID 1155).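 Further: lysis reports solute entry through the parasite surface anion channel PSAC.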 The note with it: P. falciparum Indochina infected erythrocytes, higher = more signal, called active from +8 up or from −8 down.
Assay [5] is described as follows: changes in parasitized red cell lysis, either direction – P. falciparum Indochina, OD700, 3 h, PSAC antagonist project, primary screen (AID 1156). To be noted: P. falciparum-infected erythrocytes, osmotic lysis, higher = more signal, called active from +8 up or from −8 down.
A short description of assay [6]: plasmodial surface anion channel blockers, osmotic lysis – cell-based, P. falciparum Indochina, OD700, 18 h, primary screen (AID 1157). To be noted: P. falciparum Indochina infected erythrocytes, osmotic lysis OD700, 18 h; higher = more signal, called active from +8 up or from −8 down.
Assay [7] in a line: S6 kinase pathway phospho-S6 level changes – cell-based, A549, cytoblot, luminescence, serum-stimulated, primary screen (AID 1158).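 Further: serum-stimulated A549 lung adenocarcinoma cells; signal is phosphorylated S6 detected by cytoblot immunostaining with HRP secondary.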 To be noted: 5 h, higher = more signal.
Assay [8] has as its target NADPH oxidase 2 (Homo sapiens) (UniProt P04839). Put plainly: compounds shifting NOX2 Amplex Red fluorescence – cell-based, HEK293-NOX2, PMA-stimulated, NOX inhibitor project, primary screen (AID 1159). Further: test concentration not given here. The note with it: 45 min, higher = more signal, called active from +8 up or from −8 down.
Assay [9] concerns the target NADPH oxidase 4 (Homo sapiens) (UniProt Q9NPH5). Put plainly: compounds shifting NOX4 Amplex Red fluorescence – cell-based, HEK293-NOX4, tetracycline-induced, NOX inhibitor project, primary screen (AID 1160). To be noted: HEK293-NOX4, Amplex Red H2O2 fluorescence, 45 min; higher = more signal, called active from +8 up or from −8 down.
In assay [10] the target is NADPH oxidase 5 (Homo sapiens) (UniProt Q96PH1). In words: compounds shifting NOX5 Amplex Red fluorescence – cell-based, HEK293-NOX5, NOX inhibitor project, primary screen (AID 1161). The note with it: HEK293-NOX5, ionomycin, 45 min, higher = more signal.
Chain of NADPH oxidase 5 (Homo sapiens) (Q96PH1 whole entry, looked up): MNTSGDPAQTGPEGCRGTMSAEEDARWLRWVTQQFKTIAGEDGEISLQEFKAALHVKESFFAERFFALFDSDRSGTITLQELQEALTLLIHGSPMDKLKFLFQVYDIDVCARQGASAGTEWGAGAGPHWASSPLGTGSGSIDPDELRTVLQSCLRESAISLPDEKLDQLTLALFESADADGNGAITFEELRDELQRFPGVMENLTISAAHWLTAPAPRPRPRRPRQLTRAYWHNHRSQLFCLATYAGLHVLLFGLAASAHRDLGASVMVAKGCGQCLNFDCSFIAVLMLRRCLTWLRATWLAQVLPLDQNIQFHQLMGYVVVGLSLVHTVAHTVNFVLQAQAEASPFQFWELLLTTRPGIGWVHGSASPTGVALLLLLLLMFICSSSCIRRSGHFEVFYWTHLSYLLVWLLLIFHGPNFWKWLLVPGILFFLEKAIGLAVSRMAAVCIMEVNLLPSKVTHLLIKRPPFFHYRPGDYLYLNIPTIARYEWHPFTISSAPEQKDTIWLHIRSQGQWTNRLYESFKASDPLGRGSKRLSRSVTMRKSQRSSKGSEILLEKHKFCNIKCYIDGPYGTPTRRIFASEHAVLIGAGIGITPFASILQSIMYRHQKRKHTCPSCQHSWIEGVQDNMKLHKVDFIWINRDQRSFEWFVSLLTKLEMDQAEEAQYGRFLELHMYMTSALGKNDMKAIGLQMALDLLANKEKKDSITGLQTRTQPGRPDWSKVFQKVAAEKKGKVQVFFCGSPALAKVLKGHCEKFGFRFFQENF
Assay [11] is described as follows: compound effects on lung adenocarcinoma cell viability – A549, calcein-AM fluorescence, 48 h, basal, profiling panel (AID 1162). Further: test concentration not given here. To be noted: higher = more signal.
The nature of assay [12]: compound effects on differentiated 3T3-L1 adipocyte viability – cell-based, 3T3-L1 adipocytes, calcein-AM fluorescence, 48 h, basal, profiling panel (AID 1163). Further: test concentration not given here. The note with it: 3T3-L1 adipocytes viability, higher = more signal.
Assay [13] is described as follows: compound effects on hepatocellular carcinoma cell viability – HepG2, calcein-AM fluorescence, 48 h, basal, profiling panel (AID 1164). Further: test concentration not given here. The note with it: higher = more signal.
A short description of assay [14]: compound effects on multiple myeloma cell viability – MM1S, calcein-AM fluorescence, 48 h, basal, profiling panel (AID 1165).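 Further: viability of MM1S multiple myeloma cells under basal unstimulated conditions; test concentration not given here.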 The note with it: higher = more signal.
Assay [15] is described as follows: calcein-AM signal in unstimulated myeloma cells – cell-based, calcein-AM fluorescence, 48 h, PK04 Diversity Set, profiling panel (AID 1166).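 Further: cells grown under basal conditions without added stimulus; test concentration not given here.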 The note with it: RPMI8226 myeloma viability, higher = more signal.
The nature of assay [16]: JC-1 mitochondrial signal, unstimulated HepG2 cells – cell-based, JC-1 fluorescence, 24 h, 100 nL compound, profiling panel (AID 1167). Further: test concentration not given here. The note with it: HepG2 mitochondrial potential, higher = more signal.
Assay [17] in a line: JC-1 mitochondrial signal, unstimulated adipocytes – cell-based, JC-1 fluorescence, 3T3-L1 adipocytes, 24 h, 100 nL compound, profiling panel (AID 1168). Further: test concentration not given here. To be noted: JC-1 mitochondrial fluorescence, higher = more signal, called active from +8 up or from −8 down.
Assay [18] is described as follows: JC-1 mitochondrial signal, unstimulated myeloma cells – cell-based, JC-1 fluorescence, RPMI8226, 24 h, 100 nL compound, profiling panel (AID 1169). Further: test concentration not given here. To be noted: JC-1 mitochondrial potential fluorescence, higher = more signal.
Assay [19] in a line: JC-1 mitochondrial signal, unstimulated MM1S myeloma – cell-based, JC-1 fluorescence, 24 h, 100 nL compound, profiling panel (AID 1170). Further: test concentration not given here. To be noted: MM1S mitochondrial potential, higher = more signal.
Assay [20] is described as follows: resazurin metabolic signal in A549 cells – cell-based, resazurin fluorescence, 24 h, PK04 Diversity Set, profiling panel (AID 1171). Further: test concentration not given here. To be noted: A549 viability, higher = more signal, called active from +8 up or from −8 down.

Activity calls are given as the source filed them.

The source of these data is PubChem BioAssay.

Chain of NADPH oxidase 2 (Homo sapiens) (P04839 whole entry, looked up): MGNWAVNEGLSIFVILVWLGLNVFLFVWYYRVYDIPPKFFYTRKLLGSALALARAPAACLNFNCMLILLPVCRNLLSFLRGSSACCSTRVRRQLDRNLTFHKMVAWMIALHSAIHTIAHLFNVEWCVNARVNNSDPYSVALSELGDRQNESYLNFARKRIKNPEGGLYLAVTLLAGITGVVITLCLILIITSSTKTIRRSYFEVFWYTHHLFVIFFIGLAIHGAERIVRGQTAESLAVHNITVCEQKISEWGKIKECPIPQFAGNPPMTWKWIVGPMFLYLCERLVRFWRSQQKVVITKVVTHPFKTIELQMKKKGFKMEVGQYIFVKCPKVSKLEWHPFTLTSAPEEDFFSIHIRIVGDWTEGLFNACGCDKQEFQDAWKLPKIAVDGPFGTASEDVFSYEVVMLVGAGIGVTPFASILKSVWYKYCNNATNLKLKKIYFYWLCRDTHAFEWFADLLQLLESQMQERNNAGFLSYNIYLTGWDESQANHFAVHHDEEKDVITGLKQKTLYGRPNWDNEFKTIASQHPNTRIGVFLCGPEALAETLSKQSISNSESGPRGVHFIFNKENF
Chain of NADPH oxidase 4 (Homo sapiens) (Q9NPH5 whole entry, looked up): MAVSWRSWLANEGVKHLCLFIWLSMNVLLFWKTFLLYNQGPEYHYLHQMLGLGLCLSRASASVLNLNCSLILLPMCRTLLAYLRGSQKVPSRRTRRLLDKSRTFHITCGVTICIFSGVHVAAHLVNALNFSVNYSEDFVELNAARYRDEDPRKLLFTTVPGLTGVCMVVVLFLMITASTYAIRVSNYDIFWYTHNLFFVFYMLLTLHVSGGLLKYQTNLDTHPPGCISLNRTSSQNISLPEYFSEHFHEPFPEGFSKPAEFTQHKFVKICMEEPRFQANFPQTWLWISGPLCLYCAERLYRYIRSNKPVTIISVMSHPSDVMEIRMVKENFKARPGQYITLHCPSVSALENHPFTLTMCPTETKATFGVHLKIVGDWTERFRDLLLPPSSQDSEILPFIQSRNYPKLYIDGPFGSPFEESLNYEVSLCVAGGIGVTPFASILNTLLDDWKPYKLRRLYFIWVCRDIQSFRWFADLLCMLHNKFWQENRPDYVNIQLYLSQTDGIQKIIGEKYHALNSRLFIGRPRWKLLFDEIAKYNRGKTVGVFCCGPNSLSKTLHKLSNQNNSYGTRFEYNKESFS

For the compound `C=CCNC(=O)[C@H]1[C@@H]2C(=O)O[C@@H](c3ccccc3)[C@@H](c3ccccc3)N2[C@@H](c2ccc(OCCO)cc2)[C@]12C(=O)Nc1ccccc12`, the z-score in assay [1] was 0.738 (inactive); in assay [3], 10.1 (active); in [4] it was 1.01 (inactive); in assay [5], -0.444 (inactive); in assay [6] it was 0.81 (inactive); in [7], 0.0226. In addition, the z-score in [8] is 1.87 (inactive); in assay [9], 0.841 (inactive); in [10] it was -0.101; in assay [11], 0.375; in [12], 1.35; in assay [13], -0.503. Also, the z-score was 0.287 in assay [14]; -0.62 in [15]; -1.21 in [16]; -0.00331 (inactive) in assay [17]; -0.522 in assay [18]; -0.377 in assay [19]. Further, in [20], the z-score was 1.02 (inactive). Further, the composite z-score in assay [2] came out at 1.21.
Regarding `CC(C)=CCCC(C)=CC(O)C1C=CC2C(=O)NC(=O)C2N1Nc1ccc(Cl)cc1Cl` (stereo not given), the z-score in assay [1] is -2.85 (inactive); in assay [3] it was 7.58 (inactive); in [4], 1.61 (inactive); in [5], -0.519 (inactive); in assay [6], 1.39 (inactive); in assay [7] it was -0.498. Moreover, the z-score is -1.84 (inactive) in assay [8]; -5.04 (inactive) in assay [9]; -1.53 in assay [10]; -0.483 in [11]; -0.0042 in assay [12]; -1.62 in assay [13]. The z-score in assay [14] was -3.76; in [15], -4.11; in assay [16], -3.49; in [17], -0.947 (inactive); in [18] it was -0.238; in [19] it was -0.506. Besides, in assay [20], the z-score was -0.577 (inactive). This compound also registered a composite z-score in [2] of 0.544.
In the case of `COC(=O)C(CC#Cc1ccc2c(c1)[C@]1(C(=O)N2)[C@H](c2ccc(OCCO)cc2)N2[C@H](c3ccccc3)[C@H](c3ccccc3)OC(=O)[C@H]2[C@@H]1C(=O)N1CCCCCCC1)C(=O)OC`, the z-score in [1] is -0.598 (inactive); in assay [3], 7.3 (inactive); in assay [4] it was 1.59 (inactive); in [5] it was 0.309 (inactive); in assay [6], 0.712 (inactive); in assay [7], -0.173. The z-score was 0.783 (inactive) in assay [8]; 0.196 (inactive) in [9]; 1.44 in assay [10]; 0.996 in assay [11]; 0.915 in assay [12]; 0.846 in assay [13]. Further, the z-score in assay [14] is 0.491; in assay [15] it was -1.88; in assay [16], -0.386; in assay [17] it was -1.82 (inactive); in assay [18], -1.08; in assay [19] it was -1.36. In addition, the z-score in [20] was -0.387 (inactive). The same compound returned a composite z-score in assay [2] of 2.67.
Turning to `CC(C)NC(=O)[C@@H]1c2ccccc2C(=O)N(Cc2ccccc2C(F)(F)F)[C@H]1c1ccc(CO)cc1`, the z-score is 0.0029 (inactive) in assay [1]; 2.58 (inactive) in assay [3]; 0.0744 (inactive) in assay [4]; 1.32 (inactive) in assay [5]; 0.596 (inactive) in assay [6]; -0.262 in assay [7]. In addition, the z-score is 1.21 (inactive) in [8]; -0.805 (inactive) in assay [9]; -1.97 in assay [10]; -0.385 in assay [11]; -0.341 in [12]; -0.052 in [13]. In addition, the z-score in assay [14] is -0.321; in [15] it was 0.749; in [16], 0.186; in [17] it was -1.81 (inactive); in assay [18], 0.317; in assay [19], 0.0239. In addition, the z-score in assay [20] was 2.53 (inactive). In [2], this compound yielded a composite z-score of -0.556.
With `C=C(C)[C@@H]1CC=C(C(O)C2C=CC3C(=O)N(c4ccccc4)C(=O)C3N2Nc2ccc([N+](=O)[O-])cc2)CC1` (stereo not given in full), the z-score was -1.58 (inactive) in assay [1]; 5.76 (inactive) in [3]; 1.9 (inactive) in assay [4]; 1.34 (inactive) in assay [5]; 1.79 (inactive) in assay [6]; -0.456 in [7]. For the same compound, the z-score was -0.962 (inactive) in assay [8]; -2.07 (inactive) in assay [9]; -2.96 in [10]; 0.485 in assay [11]; 0.153 in assay [12]; 0.736 in [13]. Moreover, the z-score in assay [14] is -0.807; in assay [15], -0.493; in assay [16], -0.307; in assay [17], -2.47 (inactive); in assay [18], -0.507; in assay [19] it was 0.451. Besides, the z-score in [20] was -0.963 (inactive). In assay [2], this compound returned a composite z-score of 0.37.
